The supplement of paper PMC11732987, “Enantioselective OTUD7B fragment discovery through chemoproteomics screening and high-throughput optimisation” (Communications Chemistry, 2025)
Unmarked numbers belong to inactive results.

Columns and labels:
Assay in all cases: log2 ratio of Biotin-Ahx-Ub-VS probe labelling (fragment/DMSO); higher = less target engagement (more negative = stronger competition), active = hit call of the paper (q ≤ 0.05, log2 ratio ≤ -1)
Settings in all cases: compound concentration: 200 uM; treatment time: 3 h
UniProt O00507 = target: UniProt O00507
How it was run: (§1)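 HEK293T lysate in Tris/CHAPS/IGEPAL buffer with protease inhibitors (495 µg per sample) was given fragment at 200 µM or vehicle for 3 h, in triplicate. It then received Biotin-Ahx-Ub-VS at 0.5 µM final for 1 h. Labelled DUBs were NeutrAvidin-enriched, digested with LysC and trypsin, and run by diaPASEF LC-MS/MS. Values are average log2 fragment/vehicle ratios by unpaired t-test on global-median-normalised Spectronaut quantities of proteins with ≥2 unique peptides.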

UniProt P51784 = target: UniProt P51784
How it was run: as §1

UniProt Q5T2D3 = target: T1, UniProt Q5T2D3
T1 sequence (whole entry): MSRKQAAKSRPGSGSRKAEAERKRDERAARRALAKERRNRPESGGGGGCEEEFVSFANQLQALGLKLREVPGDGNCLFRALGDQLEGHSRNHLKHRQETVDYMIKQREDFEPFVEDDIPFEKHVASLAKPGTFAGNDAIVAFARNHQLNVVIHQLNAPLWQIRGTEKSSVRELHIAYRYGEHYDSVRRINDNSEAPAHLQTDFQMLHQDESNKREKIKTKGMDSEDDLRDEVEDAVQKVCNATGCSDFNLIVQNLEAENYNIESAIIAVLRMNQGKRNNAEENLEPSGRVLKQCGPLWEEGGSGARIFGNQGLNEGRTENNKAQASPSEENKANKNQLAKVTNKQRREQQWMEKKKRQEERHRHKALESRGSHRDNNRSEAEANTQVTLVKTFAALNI
How it was run: as §1

UniProt Q8TE49 = target: T2, UniProt Q8TE49
T2 sequence (whole entry): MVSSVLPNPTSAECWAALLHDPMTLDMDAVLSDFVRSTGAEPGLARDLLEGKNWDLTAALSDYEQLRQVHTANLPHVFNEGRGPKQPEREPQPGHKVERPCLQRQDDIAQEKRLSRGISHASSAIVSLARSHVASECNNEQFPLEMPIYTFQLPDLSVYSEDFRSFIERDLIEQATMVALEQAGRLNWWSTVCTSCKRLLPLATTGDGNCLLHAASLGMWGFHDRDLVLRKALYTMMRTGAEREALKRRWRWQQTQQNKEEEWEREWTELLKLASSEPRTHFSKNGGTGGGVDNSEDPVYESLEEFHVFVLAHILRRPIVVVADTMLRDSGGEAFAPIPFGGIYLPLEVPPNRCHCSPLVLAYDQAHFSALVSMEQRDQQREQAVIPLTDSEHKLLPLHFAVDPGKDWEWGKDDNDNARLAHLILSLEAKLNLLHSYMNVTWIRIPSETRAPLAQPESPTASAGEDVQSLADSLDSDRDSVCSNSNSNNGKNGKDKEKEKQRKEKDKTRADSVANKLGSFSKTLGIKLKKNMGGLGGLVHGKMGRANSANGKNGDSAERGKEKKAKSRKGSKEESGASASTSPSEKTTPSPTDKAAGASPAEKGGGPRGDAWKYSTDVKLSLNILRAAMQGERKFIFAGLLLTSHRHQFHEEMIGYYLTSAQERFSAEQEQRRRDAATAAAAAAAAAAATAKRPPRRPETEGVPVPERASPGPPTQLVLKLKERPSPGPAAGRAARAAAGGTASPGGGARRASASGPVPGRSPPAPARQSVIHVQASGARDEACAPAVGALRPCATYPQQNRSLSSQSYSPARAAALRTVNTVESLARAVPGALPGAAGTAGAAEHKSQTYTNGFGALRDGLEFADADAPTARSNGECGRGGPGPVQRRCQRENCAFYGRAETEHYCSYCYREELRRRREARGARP
How it was run: as §1

UniProt Q9P2H5 = target: T3, UniProt Q9P2H5
T3 sequence (whole entry): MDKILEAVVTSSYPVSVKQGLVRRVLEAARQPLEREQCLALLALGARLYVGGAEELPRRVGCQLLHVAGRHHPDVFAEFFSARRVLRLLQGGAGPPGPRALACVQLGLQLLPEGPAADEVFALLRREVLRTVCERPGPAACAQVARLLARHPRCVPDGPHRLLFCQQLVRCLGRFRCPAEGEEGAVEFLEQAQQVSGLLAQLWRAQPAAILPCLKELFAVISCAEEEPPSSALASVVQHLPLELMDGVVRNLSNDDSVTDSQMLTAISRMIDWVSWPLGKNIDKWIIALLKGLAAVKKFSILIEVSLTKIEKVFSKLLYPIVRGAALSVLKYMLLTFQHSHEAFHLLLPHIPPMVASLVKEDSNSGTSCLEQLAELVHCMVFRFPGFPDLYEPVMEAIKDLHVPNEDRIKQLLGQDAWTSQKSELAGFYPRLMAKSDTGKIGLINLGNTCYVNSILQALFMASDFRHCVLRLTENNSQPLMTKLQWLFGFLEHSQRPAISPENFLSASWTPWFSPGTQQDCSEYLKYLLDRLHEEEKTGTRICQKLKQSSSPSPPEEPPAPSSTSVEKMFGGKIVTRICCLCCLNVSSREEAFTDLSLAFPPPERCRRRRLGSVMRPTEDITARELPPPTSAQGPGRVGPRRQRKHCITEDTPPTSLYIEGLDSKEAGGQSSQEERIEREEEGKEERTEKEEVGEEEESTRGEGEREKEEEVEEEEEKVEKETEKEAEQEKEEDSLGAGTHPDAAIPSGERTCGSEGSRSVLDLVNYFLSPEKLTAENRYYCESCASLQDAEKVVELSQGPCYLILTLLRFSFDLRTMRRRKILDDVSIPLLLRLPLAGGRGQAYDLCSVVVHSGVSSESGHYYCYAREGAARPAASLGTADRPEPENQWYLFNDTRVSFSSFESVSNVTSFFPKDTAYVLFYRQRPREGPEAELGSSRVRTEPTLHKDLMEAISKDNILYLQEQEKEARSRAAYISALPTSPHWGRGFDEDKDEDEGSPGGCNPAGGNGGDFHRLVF
How it was run: as §1

UniProt Q9UGI0 = target: T4, UniProt Q9UGI0
T4 sequence (whole entry): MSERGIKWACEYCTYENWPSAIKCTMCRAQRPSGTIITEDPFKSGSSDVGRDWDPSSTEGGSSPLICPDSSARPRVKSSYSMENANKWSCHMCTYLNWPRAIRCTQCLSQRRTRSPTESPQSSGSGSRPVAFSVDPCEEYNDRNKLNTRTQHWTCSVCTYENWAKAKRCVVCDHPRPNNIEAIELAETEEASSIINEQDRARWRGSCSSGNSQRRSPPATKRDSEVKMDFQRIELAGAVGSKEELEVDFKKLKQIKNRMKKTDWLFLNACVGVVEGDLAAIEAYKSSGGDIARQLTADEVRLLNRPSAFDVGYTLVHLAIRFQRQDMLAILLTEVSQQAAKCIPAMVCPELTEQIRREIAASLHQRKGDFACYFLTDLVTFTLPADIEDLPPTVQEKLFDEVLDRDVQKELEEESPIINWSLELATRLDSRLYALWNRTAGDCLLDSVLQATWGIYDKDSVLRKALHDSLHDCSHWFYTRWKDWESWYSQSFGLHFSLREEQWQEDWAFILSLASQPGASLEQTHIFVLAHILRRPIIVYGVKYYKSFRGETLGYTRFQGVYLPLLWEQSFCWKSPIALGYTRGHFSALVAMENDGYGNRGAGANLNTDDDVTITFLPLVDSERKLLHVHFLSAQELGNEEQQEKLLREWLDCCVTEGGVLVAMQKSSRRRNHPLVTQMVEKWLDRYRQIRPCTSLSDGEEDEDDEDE
How it was run: as §1

YOD1 = target: T5, YOD1 (UniProt Q5VVQ6)
T5 sequence (whole entry): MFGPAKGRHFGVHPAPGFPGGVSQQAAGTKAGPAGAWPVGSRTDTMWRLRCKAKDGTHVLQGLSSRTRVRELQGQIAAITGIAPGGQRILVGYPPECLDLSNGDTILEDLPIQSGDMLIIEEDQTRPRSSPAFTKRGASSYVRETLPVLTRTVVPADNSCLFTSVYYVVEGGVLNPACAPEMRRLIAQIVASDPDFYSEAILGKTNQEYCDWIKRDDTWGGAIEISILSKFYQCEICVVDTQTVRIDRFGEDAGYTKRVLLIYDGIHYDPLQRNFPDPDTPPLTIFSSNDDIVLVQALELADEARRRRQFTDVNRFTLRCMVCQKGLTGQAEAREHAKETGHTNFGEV
How it was run: as §1

Sequence of UniProt O00507 (O00507 whole entry, the tested form may be a part): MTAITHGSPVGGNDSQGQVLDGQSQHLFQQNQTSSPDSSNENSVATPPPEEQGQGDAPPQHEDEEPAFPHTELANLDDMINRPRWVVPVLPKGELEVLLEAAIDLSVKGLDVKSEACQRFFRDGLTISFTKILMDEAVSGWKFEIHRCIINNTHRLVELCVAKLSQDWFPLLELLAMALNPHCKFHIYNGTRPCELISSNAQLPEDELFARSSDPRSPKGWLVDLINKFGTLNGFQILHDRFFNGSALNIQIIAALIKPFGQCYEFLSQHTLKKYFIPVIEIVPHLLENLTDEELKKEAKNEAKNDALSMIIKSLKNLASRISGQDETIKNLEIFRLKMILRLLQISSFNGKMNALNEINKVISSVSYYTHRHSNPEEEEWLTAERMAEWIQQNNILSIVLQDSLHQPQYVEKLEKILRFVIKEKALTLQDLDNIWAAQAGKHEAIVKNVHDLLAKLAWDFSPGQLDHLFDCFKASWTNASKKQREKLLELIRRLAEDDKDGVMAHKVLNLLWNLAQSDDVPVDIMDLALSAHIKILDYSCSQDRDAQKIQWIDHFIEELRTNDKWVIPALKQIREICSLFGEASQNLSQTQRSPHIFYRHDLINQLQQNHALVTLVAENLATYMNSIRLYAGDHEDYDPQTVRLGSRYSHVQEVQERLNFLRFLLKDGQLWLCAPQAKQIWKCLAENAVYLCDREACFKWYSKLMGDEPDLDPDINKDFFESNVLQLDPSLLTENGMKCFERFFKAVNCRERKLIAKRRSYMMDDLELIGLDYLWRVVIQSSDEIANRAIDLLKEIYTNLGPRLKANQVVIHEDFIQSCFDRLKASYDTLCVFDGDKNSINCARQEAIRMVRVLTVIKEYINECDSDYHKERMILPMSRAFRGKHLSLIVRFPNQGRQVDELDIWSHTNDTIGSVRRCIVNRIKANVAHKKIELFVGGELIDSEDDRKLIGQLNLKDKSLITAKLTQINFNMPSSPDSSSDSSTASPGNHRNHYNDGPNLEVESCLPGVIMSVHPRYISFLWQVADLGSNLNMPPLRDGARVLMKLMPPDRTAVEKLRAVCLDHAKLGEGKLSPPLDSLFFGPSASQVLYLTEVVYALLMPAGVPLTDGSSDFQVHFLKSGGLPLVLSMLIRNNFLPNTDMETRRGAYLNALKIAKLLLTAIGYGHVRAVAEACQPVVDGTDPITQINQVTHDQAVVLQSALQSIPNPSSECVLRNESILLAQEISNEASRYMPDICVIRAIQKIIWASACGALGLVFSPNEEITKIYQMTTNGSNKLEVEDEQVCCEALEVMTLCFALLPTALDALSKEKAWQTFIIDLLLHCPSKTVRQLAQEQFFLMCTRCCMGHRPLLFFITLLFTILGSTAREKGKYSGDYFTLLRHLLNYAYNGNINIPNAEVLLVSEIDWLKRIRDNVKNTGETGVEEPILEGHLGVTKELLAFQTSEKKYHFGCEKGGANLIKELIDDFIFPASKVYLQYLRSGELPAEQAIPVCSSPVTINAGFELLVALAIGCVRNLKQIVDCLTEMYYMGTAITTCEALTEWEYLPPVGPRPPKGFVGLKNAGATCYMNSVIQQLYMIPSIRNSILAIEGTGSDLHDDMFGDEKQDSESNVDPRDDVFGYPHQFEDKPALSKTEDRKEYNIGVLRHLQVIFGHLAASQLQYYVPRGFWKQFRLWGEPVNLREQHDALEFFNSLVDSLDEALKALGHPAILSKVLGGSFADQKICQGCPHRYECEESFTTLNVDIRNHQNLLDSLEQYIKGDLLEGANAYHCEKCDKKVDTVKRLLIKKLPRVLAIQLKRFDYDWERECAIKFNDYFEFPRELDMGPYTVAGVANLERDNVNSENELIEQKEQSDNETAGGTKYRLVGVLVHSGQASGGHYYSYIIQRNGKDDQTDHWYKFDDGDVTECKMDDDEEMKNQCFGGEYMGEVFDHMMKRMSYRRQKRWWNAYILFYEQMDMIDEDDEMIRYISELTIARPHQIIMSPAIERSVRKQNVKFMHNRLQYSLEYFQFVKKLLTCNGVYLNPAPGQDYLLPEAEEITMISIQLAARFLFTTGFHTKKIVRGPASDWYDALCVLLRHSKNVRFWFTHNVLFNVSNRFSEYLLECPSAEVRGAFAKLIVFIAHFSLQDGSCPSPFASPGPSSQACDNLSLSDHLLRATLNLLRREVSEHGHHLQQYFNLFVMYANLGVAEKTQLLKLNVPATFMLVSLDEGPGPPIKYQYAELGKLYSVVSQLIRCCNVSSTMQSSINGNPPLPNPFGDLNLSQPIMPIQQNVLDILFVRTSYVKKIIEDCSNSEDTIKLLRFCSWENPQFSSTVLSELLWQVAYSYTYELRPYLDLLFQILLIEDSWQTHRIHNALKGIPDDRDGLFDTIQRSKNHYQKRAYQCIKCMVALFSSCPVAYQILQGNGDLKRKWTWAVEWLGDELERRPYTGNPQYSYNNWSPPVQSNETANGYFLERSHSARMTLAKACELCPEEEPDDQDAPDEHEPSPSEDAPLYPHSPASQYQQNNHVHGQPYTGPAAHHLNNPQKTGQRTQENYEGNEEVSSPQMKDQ
Sequence of UniProt P51784 (P51784 whole entry): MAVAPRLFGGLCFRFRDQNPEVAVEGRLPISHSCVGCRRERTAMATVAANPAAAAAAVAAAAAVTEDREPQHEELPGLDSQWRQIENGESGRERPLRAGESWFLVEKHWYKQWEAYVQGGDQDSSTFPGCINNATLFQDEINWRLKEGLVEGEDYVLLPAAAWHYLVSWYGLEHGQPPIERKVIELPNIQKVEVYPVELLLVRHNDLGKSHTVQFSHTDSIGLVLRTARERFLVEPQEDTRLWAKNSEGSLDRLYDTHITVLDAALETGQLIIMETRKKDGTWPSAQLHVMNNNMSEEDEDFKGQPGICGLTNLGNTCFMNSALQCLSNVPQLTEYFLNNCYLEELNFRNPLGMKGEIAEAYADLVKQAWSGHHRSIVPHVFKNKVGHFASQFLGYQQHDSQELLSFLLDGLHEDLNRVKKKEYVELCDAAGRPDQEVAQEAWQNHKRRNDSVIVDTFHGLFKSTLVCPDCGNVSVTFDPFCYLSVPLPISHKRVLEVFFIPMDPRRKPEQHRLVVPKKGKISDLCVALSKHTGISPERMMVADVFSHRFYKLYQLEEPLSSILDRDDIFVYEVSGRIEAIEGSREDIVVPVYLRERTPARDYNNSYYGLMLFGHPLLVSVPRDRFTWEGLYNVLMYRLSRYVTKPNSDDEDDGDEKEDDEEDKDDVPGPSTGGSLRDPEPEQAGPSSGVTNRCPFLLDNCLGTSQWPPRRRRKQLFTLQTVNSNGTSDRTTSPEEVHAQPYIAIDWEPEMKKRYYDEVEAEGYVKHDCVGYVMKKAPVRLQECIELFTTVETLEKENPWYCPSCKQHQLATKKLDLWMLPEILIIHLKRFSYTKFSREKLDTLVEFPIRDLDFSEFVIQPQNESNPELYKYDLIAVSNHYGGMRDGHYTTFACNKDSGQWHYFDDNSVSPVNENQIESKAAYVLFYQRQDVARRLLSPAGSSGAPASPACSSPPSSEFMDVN

Row | SMILES | log2 ratio of Biotin-Ahx-Ub-VS probe labelling (UniProt O00507) | log2 ratio of Biotin-Ahx-Ub-VS probe labelling (UniProt P51784) | log2 ratio of Biotin-Ahx-Ub-VS probe labelling (UniProt Q5T2D3) | log2 ratio of Biotin-Ahx-Ub-VS probe labelling (UniProt Q8TE49) | log2 ratio of Biotin-Ahx-Ub-VS probe labelling (UniProt Q9P2H5) | log2 ratio of Biotin-Ahx-Ub-VS probe labelling (UniProt Q9UGI0) | log2 ratio of Biotin-Ahx-Ub-VS probe labelling (YOD1)
1 | Cc1ncsc1CCNC(=O)CCl | 0.115 | 0.269 | -0.0368 | -0.0765 | -0.0174 | -0.0599 | 0.0977
2 | Cc1ccc(N(CCC#N)C(=O)CCl)cc1C | -0.369 | -0.0613 | -0.0739 | -2.2 (active) | -0.14 | -1.49 (active) | 0.0402
3 | Cl.O=C(CCl)N1CCCC(c2ncc[nH]2)C1 (centres undefined) | 0.0496 | 0.000136 | -0.124 | -0.0422 | 0.113 | -0.517 | -0.0255
4 | COc1cccc(CN(C)C(=O)CCl)c1 | -0.462 | -0.179 | -0.0411 | -0.149 | 0.258 | -1.23 (active) | 0.0172
5 | O=C(O)C1Cc2ccccc2CN1C(=O)CCl (centres undefined) | -0.298 | -0.0646 | -0.268 | -0.664 | -0.394 | -0.642 | -0.0629
6 | CC(NC(=O)CCl)c1cnn(C2CC2)c1 (centres undefined) | -0.607 | -0.127 | -0.192 | -0.779 | -0.0606 | -0.311 | -0.732
7 | CC(O)CC1CCN(C(=O)CCl)CC1 (centres undefined) | 0.0435 | -0.0578 | -0.0758 | -0.714 | 0.0392 | 0.164 | -0.124
8 | O=C(CCl)Nc1ccc(F)cc1Cl | -0.442 | -0.238 | -0.425 | -1.35 | -0.211 | -1.18 (active) | -0.759
9 | Cc1ccccc1CN(C)C(=O)CCl | -1.06 (active) | -0.62 | -0.704 | -1.06 (active) | -0.712 | -1.3 (active) | -0.638
10 | O=C(CCl)NCc1ccc2c(c1)OCO2 | 0.0979 | 0.0895 | -0.281 | -0.708 | -0.288 | -0.607 | 0.157
11 | O=C(CCl)NCCc1ccc2c(c1)OCCO2 | -0.489 | 0.0955 | -0.249 | -0.327 | -0.0308 | -0.256 | -0.414
12 | Cc1ncc2c(n1)CCN(C(=O)CCl)C2 | 0.136 | 0.000874 | -0.239 | -0.624 | -0.422 | -0.458 | 0.165
13 | Cc1noc(C)c1CNC(=O)CCl | -0.346 | -0.582 | -0.715 | -1.28 (active) | -0.835 | -1.01 (active) | -0.752
14 | COc1ccc(CN(C)C(=O)CCl)cc1 | -0.339 | 0.00264 | -0.273 | -0.895 | 0.0343 | -0.846 | -0.295
15 | CN(C)C(=O)c1ccc(NC(=O)CCl)cc1 | 0.0581 | -0.0219 | 0.0298 | 0.182 | 0.102 | -0.97 | 0.0572
16 | CC1CN(c2ccc(NC(=O)CCl)cc2)CC(C)O1 (centres undefined) | -0.0662 | 0.0387 | -0.298 | -0.392 | -0.0224 | -0.221 | -0.123
17 | Cl.O=C(CCl)N1CC(c2ccc(Br)cn2)C1 | -0.573 | -0.0636 | -0.282 | -0.974 | -0.175 | -0.897 | -0.229
18 | O=C(CCl)NC1CCC(C(F)(F)F)CC1 (centres undefined) | -0.728 | 0.104 | -0.211 | -0.706 | 0.159 | -0.54 | -0.348
19 | C/C(=C\CNC(=O)CCl)c1cnn(C)c1.Cl | -0.224 | -0.391 | -0.0109 | -0.499 | -0.465 | -0.0207 | -0.155
20 | Cl.Cn1nc2c(c1CNC(=O)CCl)CCCC2 | 0.0971 | 0.0528 | -0.274 | -0.529 | -0.23 | -0.319 | -0.144
21 | Cl.Cn1c(CNC(=O)CCl)nc2cccnc21 | -0.348 | -0.0765 | -0.354 | -0.488 | -0.199 | -0.199 | -0.334
22 | O=C(CCl)N1CCOC(c2cccc(F)c2)C1 (centres undefined) | 0.244 | -0.328 | -0.182 | -1.26 (active) | -0.416 | -1.44 (active) | -0.0782
